Out of some 300,000 compounds screened, about 4,000 (1.3%) were called active.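 The calls were made as follows: active = mean replicate score, as percent of positive control median, at least 50; inconclusive = mean below 50 but one replicate at or above 50; inactive = mean and every replicate below 50.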 The list comes from a sample in which actives are over-represented; it also holds similar structures and randomly drawn compounds.
assay: S. pyogenes SKKanGAS growth inhibitors in kanamycin, primary screen, streptokinase expression inhibitor project, SKKanGAS strain, BacTiter-Glo luminescence (AID 1662); conditions: 6 h, at 7.5 µM, active compounds read high;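 also: strain carries kanamycin resistance gene driven by streptokinase promoter and grows in 40 µg/ml kanamycin; loss of luminescence reflects streptokinase promoter inhibition or plain growth inhibition; 0% = median of DMSO wells and 100% = positive control at its reference dose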

Structure (SMILES) | inhibition
Cc1ccc(S(=O)(=O)/N=C(\CN2CCOCC2)N2CCOCC2)cc1 | 2.49% (inactive)
CNC(=O)c1nnn(-c2ccccc2)c1C(=O)NC | 3% (inactive)
COc1cccc(CSc2nc3nc(C)cc(C)n3n2)c1 | 3.04% (inactive)
O=[N+]([O-])c1c(NCCO)cc(Sc2nc3ccccc3s2)c2nonc12 | 51.8% (active)
Oc1ccc(/C=N/Nc2ccc(C(F)(F)F)cn2)cc1O | -9.78% (inactive)
Cc1c(C(N)=O)sc2ncn(CCOc3ccccc3)c(=O)c12 | 2.66% (inactive)
Cn1cccc1C(=O)N1CCc2ccccc2C1 | 10.2% (inactive)
CCCN(CCC)c1c([N+](=O)[O-])c(=O)oc2ccccc12 | -5.31% (inactive)
Cc1ccc2sc(NNC(=O)c3ccc4c(c3)OCCO4)nc2c1C | 52.7% (active)
COc1cc(-c2cc(C(=O)OCC(=O)Nc3ccc4c(c3)OCO4)c3ccccc3n2)cc(OC)c1OC | 13.9% (inactive)
COc1cccc2sc(Nc3nc(C)c(C(C)=O)s3)nc12 | 53.7% (active)
Cc1cc(N2C(=O)C(O)=C(C(=O)c3ccc(C)o3)C2c2ccc(OCc3ccccc3)cc2)no1 (configuration not stated) | 106% (active)
Cc1cccc([C@@H]2[C@@H]3C(=O)N(Cc4ccccc4)C(=O)[C@@H]3[C@]3(Cc4ccc(Cl)cc4)C(=O)N(c4cccc(Cl)c4)C(=O)N23)c1 | -2.38% (inactive)
CCCNC(=O)C(=O)Nc1cc2c3c(c1)CCC(=O)N3CCC2 | -4.99% (inactive)
CSc1nc2ccccc2c(=O)n1Cc1ccc(F)cc1 | 18.7% (inactive)
CCCN(CC(=O)Nc1ccccc1OC)C(=O)CCC(=O)c1ccc(F)cc1 | -6.42% (inactive)
COc1ccc(S(=O)(=O)N2CCOCC2)cc1C(=O)Nc1nc2ccccc2s1 | 1.7% (inactive)
COc1ccc(C(=NN)c2ccc(OC)cc2)cc1 | -9.25% (inactive)
Cc1ccc2nnn(Cc3cccc(C(C)(C)C)c3O)c2c1 | 11.4% (inactive)
COc1ccccc1OCC(=O)Nc1c2c(nn1-c1ccc(F)cc1)CS(=O)(=O)C2 | 74.3% (active)
N#Cc1c(-c2ccccc2)nc(SCc2ccc([N+](=O)[O-])cc2)[nH]c1=O | 15.1% (inactive)
CCOC(=O)c1[nH]cnc1C(=O)Nc1ccccc1C | 10.7% (inactive)
O=C(OCc1ccc(-c2ccccc2)cc1)c1cccc(O)c1 | 54.9% (active)
CC(C)=CCc1c(O)c(CC=C(C)C)c2occ(-c3ccc(O)cc3)c(=O)c2c1O | 105% (active)
O=C(CCNC(=O)c1ccc(Br)cc1)NCCCc1ccccc1 | -14.7% (inactive)
CO/N=C(\C(=O)N[C@@H]1C(=O)N2C(C(=O)O)=C(COC(C)=O)CS[C@H]12)c1csc(N)n1 (stereo in doubt) | 33% (inactive)
CCCn1c(=N)n(CC(=O)c2ccc(Cl)c(Cl)c2)c2ccccc21 | 2.77% (inactive)

Source: PubChem BioAssay AID1662 (Broad Institute, 2009)
